PubChem BioAssay (NCI)
The panel holds about 83,000 compounds, 20% with a hit somewhere; the sample as a whole holds those more often.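 A percent growth of 40 corresponds to 60% growth inhibition; 0 means no net growth; -100 means all cells died. Active threshold: below 10.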 Active and inactive are the calls of the source.

Legend:
Experiment in all cases: NCI-60 one-dose screen, 48 h (100 = growth as untreated, 0 = no growth, -100 = all killed)
Details in all cases: 10 µM unless noted
T-47D breast = test system: T-47D breast
BT-549 breast = test system: BT-549 breast
MDA-MB-435 melanoma = test system: MDA-MB-435 melanoma
SW-620 colon = test system: SW-620 colon
MCF7 breast = test system: MCF7 breast
HCT-116 colon = test system: HCT-116 colon
HCC-2998 colon = test system: HCC-2998 colon
KM12 colon = test system: KM12 colon

Measured: growth

CCOC(=O)C1=C(C)C(Cl)=N/C1=C\c1[nH]c(Cl)c(C)c1C(=O)OCC
inactive: T-47D breast 94.9% | BT-549 breast 91.2% | MDA-MB-435 melanoma 103% | SW-620 colon 106% | MCF7 breast 90.3% | HCT-116 colon 84.5% | HCC-2998 colon 130% | KM12 colon 100%

CC(C)N1C(=O)/C(=c2\sc3n(c2=O)C2C(NN=3)N(C)C(=O)N2C)c2ccccc21 (stereo not drawn)
inactive: T-47D breast 64.8% | BT-549 breast 72.1% | SW-620 colon 29.6% | MCF7 breast 21.4% | HCT-116 colon 51.4% | HCC-2998 colon 78.8% | KM12 colon 44.2%
active: MDA-MB-435 melanoma -21.2%

O=C(CSc1nc(-c2ccccc2)cc(=O)[nH]1)Nc1nc(-c2ccccc2)cs1
inactive: T-47D breast 71.8% | BT-549 breast 88% | MDA-MB-435 melanoma 105% | SW-620 colon 107% | MCF7 breast 76.9% | HCT-116 colon 90.3% | HCC-2998 colon 111% | KM12 colon 95.5%

O=C(CCCCCNC(=O)c1cc(=O)c(O)co1)Nc1ccccc1
inactive: T-47D breast 104% | BT-549 breast 95.9% | MDA-MB-435 melanoma 100% | SW-620 colon 101% | MCF7 breast 88.6% | HCT-116 colon 97.6% | HCC-2998 colon 101% | KM12 colon 100%

CN1CCN(C(=O)C(C)(C)c2ccc(C(=O)Nc3cn4cc(-c5ccncc5)ccc4n3)cc2)CC1
active: T-47D breast 3.75% | BT-549 breast 7.86% | MCF7 breast -0.0814% | HCT-116 colon 5.31% | KM12 colon 7.82%
inactive: MDA-MB-435 melanoma 14.2% | SW-620 colon 11.1% | HCC-2998 colon 13.9%

CO[C@H]1CC(=O)n2c3ccccc3c3c4c(c5c6ccccc6n1c5c32)C(=O)NC4=O
inactive: T-47D breast 11.1% | BT-549 breast 68.6% | MDA-MB-435 melanoma 48.5% | SW-620 colon 32.8% | MCF7 breast 20.1% | HCT-116 colon 55.6% | HCC-2998 colon 93.7% | KM12 colon 29.9%

O=C(Nc1ncc(Cc2ccccc2)s1)c1ccc2c(c1)OCCCO2
inactive: T-47D breast 18.1% | BT-549 breast 48.8% | SW-620 colon 38.1% | MCF7 breast 16.1% | HCT-116 colon 23% | HCC-2998 colon 22% | KM12 colon 16.4%
active: MDA-MB-435 melanoma -34.2%

CCNc1ccc(-c2nc3ccccc3n3cccc23)cc1
inactive: T-47D breast 55.1% | BT-549 breast 90.4% | MDA-MB-435 melanoma 80.7% | SW-620 colon 92.5% | MCF7 breast 34.4% | HCT-116 colon 88.9% | HCC-2998 colon 92.4% | KM12 colon 72.8%

Cc1ccc(S(=O)(=O)Oc2ccc3sc4cccc(NCCN(C)C)c4c(=O)c3c2)cc1
active: T-47D breast -69.8% | BT-549 breast -88.6% | MDA-MB-435 melanoma -96.3% | SW-620 colon -92.4% | MCF7 breast -86.7% | HCT-116 colon -82.9% | HCC-2998 colon -96.7% | KM12 colon -85%

Cc1ccc(/C=C/C(=O)Nc2ncc(Cc3ccc(F)cc3)s2)o1
inactive: T-47D breast 58.5% | BT-549 breast 68.9% | SW-620 colon 24.6% | MCF7 breast 14% | HCT-116 colon 33.5% | HCC-2998 colon 48.8% | KM12 colon 21%
active: MDA-MB-435 melanoma -25.9%

CC1(C)CC(=O)c2c(nn(-c3ccc(Br)cc3)c2-c2cn(-c3ccccc3)nc2-c2cccnc2)C1
inactive: T-47D breast 70.8% | BT-549 breast 86.9% | MDA-MB-435 melanoma 105% | SW-620 colon 91.4% | MCF7 breast 75.2% | HCT-116 colon 85% | HCC-2998 colon 106% | KM12 colon 97.1%

CCN1CCN(CCNc2nccc(-c3c(-c4ccc(F)c(OC)c4)nc4sccn34)n2)S1(=O)=O
inactive: T-47D breast 87.3% | BT-549 breast 93.2% | MDA-MB-435 melanoma 26.6% | SW-620 colon 87.4% | MCF7 breast 50% | HCT-116 colon 44.5% | HCC-2998 colon 89% | KM12 colon 74.2%

C=C(C)[C@@H]1CCC[C@]2(C(=O)N3CCN(C)CC3)CC[C@]3(C)[C@@H](CC[C@@H]4[C@@]5(C)CC/C(=N\NC(=O)c6ccncc6)C(C)(C)[C@@H]5CC[C@]43C)[C@@H]12
inactive: T-47D breast 87.7% | BT-549 breast 105% | MDA-MB-435 melanoma 81.8% | SW-620 colon 81.2% | MCF7 breast 50.7% | HCT-116 colon 97.8% | HCC-2998 colon 105% | KM12 colon 85.4%

CCNC(=O)Oc1ccc(/C(=C(/C)Cc2ccc(OC)cc2)c2ccc(OCCN3CCCCC3)cc2)cc1
inactive: T-47D breast 42.5% | BT-549 breast 92.5% | MDA-MB-435 melanoma 68.1% | SW-620 colon 77.8% | MCF7 breast 29.9% | HCT-116 colon 49.2% | HCC-2998 colon 67.9% | KM12 colon 67.8%

CSC1=Nc2c(c(C)c(-c3ccccc3)n2CCCC(=O)O)C2=NC(=O)C[C@H](C)N12
inactive: T-47D breast 113% | BT-549 breast 105% | MDA-MB-435 melanoma 102% | SW-620 colon 102% | MCF7 breast 88.8% | HCT-116 colon 101% | HCC-2998 colon 104% | KM12 colon 97.1%

COc1ccc(-c2nc(-c3cn(C)c4ncccc34)cs2)cc1
active: T-47D breast -6.67% [100 µM] | BT-549 breast -30.1% [100 µM] | MDA-MB-435 melanoma -43.6% [100 µM] | MCF7 breast -17.8% [100 µM] | HCT-116 colon -75.3% [100 µM] | HCC-2998 colon -9.69% [100 µM] | KM12 colon 3.74% [100 µM]
inactive: SW-620 colon 10.8% [100 µM]

N=C(N)c1ccc(-c2ccc(-c3ccccc3)s2)cc1
inactive: T-47D breast 44.5% | BT-549 breast 90.6% | MDA-MB-435 melanoma 12% | MCF7 breast 13.8%
active: SW-620 colon -46.2% | HCT-116 colon -55.1% | HCC-2998 colon -27.7% | KM12 colon -7.55%

O=C(O)COc1ccc(Cl)c(Cl)c1
inactive: T-47D breast 95.7% | BT-549 breast 120% | MDA-MB-435 melanoma 104% | SW-620 colon 109% | MCF7 breast 108% | HCT-116 colon 109% | HCC-2998 colon 106% | KM12 colon 110%

Cc1ccc(-c2nc(-c3cn(C)c4ncccc34)cs2)cc1
active: T-47D breast -3.08% [100 µM] | BT-549 breast -42.1% [100 µM] | MDA-MB-435 melanoma -39.5% [100 µM] | SW-620 colon -11.6% [100 µM] | MCF7 breast -18% [100 µM] | HCT-116 colon -73.1% [100 µM] | HCC-2998 colon -67.9% [100 µM] | KM12 colon -55.5% [100 µM]

NC(=O)c1cnc(Nc2cccc(N)c2)nc1NCCCNC(=O)C1CCC1
inactive: T-47D breast 106% | BT-549 breast 26.7% | MDA-MB-435 melanoma 82.6% | SW-620 colon 86.8% | MCF7 breast 74.7% | HCT-116 colon 65.5% | HCC-2998 colon 103% | KM12 colon 74.8%

CCc1ccc(CCC(=O)Nc2ncc(Cc3cc(Cl)ccc3Cl)s2)o1
active: MDA-MB-435 melanoma -42.6%
inactive: T-47D breast 44% | BT-549 breast 36.4% | SW-620 colon 24.1% | MCF7 breast 14% | HCT-116 colon 17.5% | HCC-2998 colon 19.7% | KM12 colon 20.3%

COc1ccc2[nH]cc(-c3nc(-c4c[nH]c5c(Cl)nccc45)cs3)c2c1
active: SW-620 colon 1.95%
inactive: T-47D breast 24.5% | BT-549 breast 51.3% | MDA-MB-435 melanoma 51.8% | MCF7 breast 54.7% | HCT-116 colon 36.4% | HCC-2998 colon 68.6% | KM12 colon 33.3%

N[C@H]1CCC[C@@H]1NCCCCN1C(=O)c2cccc3cc([N+](=O)[O-])cc(c23)C1=O
inactive: T-47D breast 57.5% | BT-549 breast 68.3% | MDA-MB-435 melanoma 53.2% | SW-620 colon 26.7% | MCF7 breast 19.7% | HCC-2998 colon 51.9% | KM12 colon 36.6%
active: HCT-116 colon 9.25%

COC(=O)CC[C@@H]1O[C@@H](c2ccc(F)cc2)[C@@H](O)[C@H]1O
inactive: T-47D breast 104% | BT-549 breast 105% | MDA-MB-435 melanoma 98.4% | SW-620 colon 101% | MCF7 breast 96% | HCT-116 colon 89.3% | HCC-2998 colon 99.6% | KM12 colon 99.7%

C=C(C)[C@@H]1CC[C@]2(C)[C@H](CC=C3[C@@H]4CC(C)(C)CC[C@]4(CO)CC[C@]32C)[C@@]1(C)CCCN
active: T-47D breast -26.5% | MDA-MB-435 melanoma -84% | SW-620 colon -81.9% | MCF7 breast -41.4% | HCT-116 colon -79.6% | HCC-2998 colon -76% | KM12 colon -53.9%
inactive: BT-549 breast 64.6%

Cc1ccc2nc(NC(=O)CSc3nc(-c4ccccc4)c(C#N)c4nnnn34)sc2c1
inactive: T-47D breast 100% | BT-549 breast 106% | MDA-MB-435 melanoma 105% | SW-620 colon 104% | MCF7 breast 95.7% | HCT-116 colon 99.1% | HCC-2998 colon 103% | KM12 colon 102%

N#C/C(=C\c1ccc([N+](=O)[O-])cc1)n1nnc2cc(F)c(F)cc21
inactive: BT-549 breast 77.6% | MDA-MB-435 melanoma 41.1% | MCF7 breast 21.8%
active: T-47D breast -15.2% | SW-620 colon -18.5% | HCT-116 colon -46.4% | HCC-2998 colon -56.2% | KM12 colon 3.75%

CN(C)CCN1C(=O)c2cccc3c(/C=C/CN4C(=O)c5cccc6cccc(c56)C4=O)ccc(c23)C1=O
active: MCF7 breast -71.6% | HCT-116 colon 9.57% | KM12 colon -79.4%
inactive: T-47D breast 97.6% | BT-549 breast 97% | MDA-MB-435 melanoma 89.3% | SW-620 colon 11.9% | HCC-2998 colon 36.4%

COc1ccc2c(c1)c(-c1nc(-c3c[nH]c4ncccc34)cs1)cn2CCCN1CCOCC1
inactive: T-47D breast 31.7% | BT-549 breast 52.2% | MDA-MB-435 melanoma 47% | SW-620 colon 21.2% | MCF7 breast 13.3% | HCT-116 colon 25.3% | HCC-2998 colon 65.5% | KM12 colon 17%

CSC(SC)=C(C#N)c1nc2ccccc2s1
inactive: T-47D breast 33.2% | BT-549 breast 13.1% | MDA-MB-435 melanoma 76.5% | SW-620 colon 81.5% | MCF7 breast 47.3% | HCT-116 colon 14.2% | HCC-2998 colon 82.2% | KM12 colon 58.3%

CCOC(=O)c1cnc2c(N=Nc3ccc(OC)cc3)c(N)nn2c1N
inactive: T-47D breast 104% | BT-549 breast 120% | MDA-MB-435 melanoma 95% | SW-620 colon 101% | MCF7 breast 85.9% | HCT-116 colon 101% | HCC-2998 colon 106% | KM12 colon 99.6%
